Compound activity deposited in PubChem by several laboratories.
CYP2C9 inh: inhibitors of human CYP2C9 | P11712 | CYP2C9 Supersomes, luciferin-H conversion, luminescence | inhibition, % at 5 µM | hit rate 20% among 96,000;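 active = blocking of liver enzyme CYP2C9 beyond about 50% at 5 µM, limit read from the data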
CYP2C9 act: CYP2C9 (human) activation; P11712; recombinant CYP2C9, luciferin-H conversion, luminescence; hits give high values; factor 1 = untreated enzyme, 0 = blocked; activation factor at 5 µM; hit rate 1.4% among 96,000; AID 1024;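 active = activation factor of 2 or more for CYP2C9 at a 5 µM dose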
Measles CPE: protection of cells from measles virus; protection (pct of control), % at 4 µM; Measles virus-infected cells, CPE protection, absorbance; hit rate 1.5% among 140,000; in the data active = protection mostly above about 24%, no sharp cut-off; inactive = mostly below about 26%
CYP2C19 act: activators of human cytochrome P450 2C19; P33261; recombinant CYP2C19, luciferin-H EGE luminescence; hits give high values; 0 = fully inhibited enzyme, 1 = untreated enzyme; activation factor at 5 µM; 96,000 tested, under 10 active; AID 1025;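 active = activation factor of at least 2 at 5 µM in the primary screen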
Target sequence (P33261 whole entry, looked up): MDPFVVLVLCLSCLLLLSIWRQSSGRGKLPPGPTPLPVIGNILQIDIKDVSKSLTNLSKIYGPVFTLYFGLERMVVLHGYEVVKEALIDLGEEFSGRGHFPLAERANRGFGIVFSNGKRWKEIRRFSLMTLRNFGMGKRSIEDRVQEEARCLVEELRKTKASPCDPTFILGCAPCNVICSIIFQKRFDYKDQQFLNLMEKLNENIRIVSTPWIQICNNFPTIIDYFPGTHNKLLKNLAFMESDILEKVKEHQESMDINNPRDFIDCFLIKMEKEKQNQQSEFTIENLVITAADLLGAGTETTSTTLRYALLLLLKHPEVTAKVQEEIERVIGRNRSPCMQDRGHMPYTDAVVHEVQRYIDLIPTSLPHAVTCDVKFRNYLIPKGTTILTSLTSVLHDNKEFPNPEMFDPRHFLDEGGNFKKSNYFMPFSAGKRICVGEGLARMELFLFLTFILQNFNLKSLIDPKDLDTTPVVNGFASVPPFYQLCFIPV
CYP2C19 inh: blocks human cytochrome P450 2C19; P33261; CYP2C19 Supersomes, luciferin-H EGE luminescence, 30 min; inhibition, % at 5 µM; hit rate 21% among 96,000; AID 778;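 active = CYP2C19 inhibition above a set limit at 5 µM in the primary screen, cut at about 50% in these data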
Each line names hits and unclear results; the compound was inactive in the other large screens. Hits are enriched below; roughly 22% of the tested compounds scored in any of these assays.

COc1ccc(NC(=O)[C@@H](NC(=O)c2ccccc2)C(C)C)cc1S(=O)(=O)N1CCCCC1	none (no result: CYP2C9 inh, CYP2C9 act, CYP2C19 act, CYP2C19 inh)
C=CCOn1c(C)c(C(C)=O)c2c3no[n+]([O-])c3ccc21	none (no result: CYP2C9 inh, CYP2C9 act, CYP2C19 act, CYP2C19 inh)
O=C(CSc1nnc(CNC(=O)c2cccs2)o1)c1ccc(Cl)cc1	none
COc1ccc(S(=O)(=O)N(CC(=O)NC(C)C)Cc2ccccc2)cc1	CYP2C9 inh 50, CYP2C19 inh 52
COc1ccc(S(=O)(=O)Nc2ccccc2C(=O)NCc2ccco2)cc1Br	CYP2C9 inh 51
COC(=O)C1=C(C)N=C2SC(C)C(=O)N2C1c1cccc(F)c1 (configuration not stated)	none
Cn1c(N2CCOCC2)c(/C=N/OC(=O)c2ccc(F)cc2)c2ccccc21	CYP2C9 inh 56
O=C(NCc1ccc2c(c1)OCO2)C(c1ccco1)N(C(=O)c1csnn1)c1ccccc1 (configuration not stated)	CYP2C19 inh 75
Cc1ccc(CSc2nc3ccncc3n2CC(=O)Nc2cc(C)cc(C)c2)cc1	none (no result: CYP2C9 inh, CYP2C9 act, CYP2C19 act, CYP2C19 inh)
CCCN(CCC)C(=O)CCSCCC(=O)N(CCC)CCC	none (no result: CYP2C9 inh, CYP2C9 act, CYP2C19 act, CYP2C19 inh)
O=C(CN(Cc1ccccc1)C(=O)c1ccco1)NCc1ccc(F)cc1	CYP2C19 inh 83.5
CCCN(CCC)S(=O)(=O)c1ccc(C(=O)NNc2nc(-c3ccccc3)c3cc(Br)ccc3n2)cc1	none (no result: CYP2C9 inh, CYP2C9 act, CYP2C19 act, CYP2C19 inh)
Cc1ccc(SCc2cc(=O)n3[nH]cnc3n2)cc1	none (no result: CYP2C9 inh, CYP2C9 act, CYP2C19 act, CYP2C19 inh)
Cc1nc2sc(C(c3ccc(Cl)cc3)N3CCN(c4ccccc4F)CC3)c(O)n2n1 (configuration not stated)	CYP2C19 inh 67
COC(=O)c1c(C)oc2ccc(N(C(=O)c3ccncc3)S(=O)(=O)c3ccc4ccccc4c3)cc12	none (no result: CYP2C9 inh, CYP2C9 act, CYP2C19 act, CYP2C19 inh)
COCCn1c(SCC(=O)Nc2sc(C)c(C)c2C#N)nnc1-c1ccc(OC)cc1	CYP2C9 inh 54.3
CCOC(=O)c1c(C)oc2c1c(CN1CCN(C(=O)OCC)CC1)c(O)c1ccccc12	none (no result: CYP2C9 inh, CYP2C9 act, CYP2C19 act, CYP2C19 inh)
N#CC1=C(SCC(=O)NC2CCCCC2)NC(=O)CC1c1ccco1 (configuration not stated)	CYP2C9 inh 59, CYP2C19 inh 72
COc1cccc(N=Cc2ccc(O)cc2O)c1	Measles CPE 35
COc1ccc2c(c1)NC(=O)CC(c1ccccc1)=N2	CYP2C19 inh 75
Cc1cc(NC(=O)c2ccc(COc3ccc(Cl)c(C)c3)o2)no1	none
CCCC(=O)N=C1SC2CS(=O)(=O)CC2N1c1ccc(-c2nc3ccc(C)cc3s2)cc1 (configuration not stated)	none (no result: CYP2C9 inh, CYP2C9 act, CYP2C19 act, CYP2C19 inh)
Cc1cccc(N2CCN(C(=O)c3ccoc3C)CC2)c1C	none (no result: CYP2C9 inh, CYP2C9 act, CYP2C19 act, CYP2C19 inh)
C=CCOc1cccc(C2C(C(=O)c3ccco3)=C(O)C(=O)N2Cc2ccncc2)c1 (configuration not stated)	CYP2C9 inh 83.9
c1ccc(NC2=Nc3ccccc3CC2)cc1	CYP2C19 inh 68
COc1ccc(NC(=S)NN(C)C(=S)Nc2ccc(OC)cc2)cc1	none (no result: CYP2C9 inh, CYP2C9 act, CYP2C19 act, CYP2C19 inh)
COc1ccc(Cl)cc1NC(=O)CSc1nnc(COc2ccccc2)n1C	CYP2C19 inh 54.8
Nc1cc(C(=O)OCC(=O)NCc2ccco2)ccc1Cl	CYP2C19 inh 60
Cc1cccc(CS(=O)(=O)Cc2ccc(C(=O)NCc3cccnc3)o2)c1	CYP2C19 inh 82
CC(C)(C)C1(c2ccccc2)NC(=O)N(CC(=O)N2CCOCC2)C1=O (configuration not stated)	none
Cc1noc(C)c1C(c1ccccc1)c1ccccc1	CYP2C9 inh 76, CYP2C19 inh 94
CCOc1cc(/C=N/NC(=O)c2cc(C)[nH]n2)ccc1OC(=O)c1ccc([N+](=O)[O-])cc1	none
COc1ccc(C2Nc3ccccc3C(=O)N2c2ccc(F)cc2)cc1CSc1ccccn1 (configuration not stated)	none (no result: CYP2C9 inh, CYP2C9 act, CYP2C19 act, CYP2C19 inh)
O=c1ccc2c(o1)/C(=C/C=C(Cl)Cl)CCC2	none
Cc1ccc2cc(C#N)c(N3CCCN(C(=O)C4CCCO4)CC3)nc2c1C (configuration not stated)	CYP2C9 inh 82, CYP2C19 inh 85
Cc1cc2nnc(SCCCCN3C(=O)c4ccccc4C3=O)n2c2ccccc12	CYP2C9 act 2.9
c1ccc(N2CCN(c3nc(NCc4ccco4)c4ccccc4n3)CC2)cc1	CYP2C9 inh 91, CYP2C19 inh 96
NC(=O)C1CCN(C(=O)COc2ccc(S(=O)(=O)NCc3ccccc3)cc2Cl)CC1	none (no result: CYP2C9 inh, CYP2C9 act, CYP2C19 act, CYP2C19 inh)
Nc1c(C(=O)NCc2ccco2)nnn1Cc1ccccc1	none
COC(=O)c1ccc(CSc2nc3ccc(Cl)cc3[nH]2)o1	CYP2C9 inh 80, CYP2C19 inh 54
COc1ccc(CNC(=O)C(OC(C)=O)c2ccccn2)cc1 (configuration not stated)	none
CCn1c2ccccc2c2nnc(SCC(=O)Nc3c(C)n(C)n(-c4ccccc4)c3=O)nc21	none
CC(C)(Oc1ccc(Cl)cc1)C(=O)OCC(=O)Nc1ncc(Cl)cc1Cl	CYP2C19 inh 91
